Assay results from PubChem BioAssay (EPA / NIEHS).
Activity calls are given as the source filed them. Rule for the calls: active = hit-call score of the fitted dose curve at least 0.9, where 1 is the maximum; inactive = score below 0.9.

Test: CCTE_Shafer_MEA_dev_burst_rate: CCTE's Neural Network Formation Assay for Burst Rate, Shafer Lab (AID 2284042)
Protocol: CCTE_Shafer_MEA_dev assay is conducted using Axion Biosystems 48 well microelectrode array (MEA) plates and Maestro recording system. Each well of the MEA plate contains a grid of 16 microelectrodes embedded in the culture surface. Electrically active cells, such as neurons, can be cultured over the electrodes, and electrical activity in these cells can be recorded extracellularly. The spontaneous firing of neurons is captured from each electrode on a microsecond timescale providing both temporally and spatially precise data. […] The CCTE_Shafer_MEA_dev assay uses primary cultures of rat cortical neurons. Recordings are made on days post-plating 5, 7, 9 and 12. As these cultures mature over time, neural networks develop functional activity and form cohesive networks in which electrical activity can be highly coordinated. CCTE_Shafer_MEA_dev_burst_rate is 1 of 19 assay components of the CCTE_Shafer_MEA_dev assay. It measures the frequency of single-electrode bursts (temporally-clustered groups of action potential firing) as the total number of bursts divided by the length of the recording in a microelectrode array (MEA) using Axion Biosystems Maestro 768 channel amplifier with the AxIS adaptive spike detector. The mean bursting rate is averaged across the active electrodes to report a well-mean value. To collapse across multiple recordings made on days post-plating 5, 7, 9 and 12, the trapezoidal area-under-the-curve of the component is calculated.Data from the assay component CCTE_Shafer_MEA_dev_burst_rate was analyzed into 1 assay endpoint. This assay endpoint, CCTE_Shafer_MEA_dev_burst_rate, was analyzed in the negative analysis fitting direction relative to DMSO as the negative control and baseline of activity. Using a type of functional reporter, gain or loss-of-signal activity can be used to understand electrical activity.
On the day prior to culture, each well was coated thoroughly with 150 uL of 0.05% polyethyleneimine (PEI, Sigma Cat P3143) in 50 mM HEPES (Sigma Cat H7523) at a pH of 8. The plate was incubated at 37C for one hour. PEI was rinsed out with 500 uL of sterile water three times. Plates were stored at 4C until the day of culture. This culture was plated at a seeding density of 1.5 x 10^5 cells/well on a 48-well MEA plate, prepared as described above. Cells were administered via a 25 uL media/laminin ([…]; Sigma Cat L2020-1MG) drop directly onto the microelectrode array, as adding the cells with the laminin results in better attachment than pre-coating with laminin. After 2 hours, an additional 475 uL of cortical media was added and the cells returned to the incubator. Exposure starts at day 0 of plating and is continued over twelve days of network development until the experiment is terminated. Cells are fed with fresh medium on DIV 5 and 9, following the recordings on those days. The entire volume of media in the well is exchanged and any vehicle or compound treatment is renewed. Complete details are found in OP-NHEERL/ISTD/SBB/TJS/2015-03-r0 (available on request, email shafer.tim@epa.gov). Measurement of the electrical activity is non-invasive, and recordings can be made from the same plate over multiple different days of the culture. In cortical neurons, this allows for the measurement of extracellular action potentials over the period during which networks form in the MEA plate.

outcome, inactive:
CCCCCC=C(C)C(CC)CCO (stereo not drawn)
F
CCc1ccccc1
c1ccc2c(c1)ccc1c3ccccc3ccc21
Brc1cc(Br)c(Oc2cc(Br)c(Br)cc2Br)cc1Br
[O]=[V]([OH])([OH])[OH]
CC(=O)N[C@@H](CC(=O)O)C(=O)O
C[C@@H]1CC[C@@H](C(C)(C)O)[C@H](O)C1
c1cc2c3c(c1)ccc1cccc(c13)C2
O=C1CC2(CCCC2)CC(=O)N1CCCCN1CCN(c2ncccn2)CC1
CCCCCC(C)(CC)C(=O)NC (stereo not drawn)
Cc1[nH]n(C)c(=O)c1C(=O)c1ccc(C(F)(F)F)cc1S(C)(=O)=O
CC(C)O
CC(C)c1nn(C(=O)NC(C)(C)C)c(=O)n1N

AC50, active:
CN(C)CCCn1cc(C2=C(c3c[nH]c4ccccc34)C(=O)NC2=O)c2ccccc21 1.61 µM [middle of 4 runs]
BrC1CC(Br)CC(Br)CC(Br)CC(Br)CC(Br)C1 (stereo not drawn) 4.73 µM
C[C@@H]1CCO[C@H]2Cn3cc(C(=O)NCc4ccc(F)cc4F)c(=O)c(O)c3C(=O)N12 1.67 µM
CC(CNC(=S)[S-])NC(=S)[S-].[Zn+2] (stereo not drawn) 9.92 µM
